# Only a selection was taken, and hits are over-represented in it overall.
# Pf apPOL inh = Pf-apPOL inhibitors, biochemical, fluorescence | Recombinant Pf-apPOL, molecular beacon fluorescence, 1.5 h | inhibition, % at 10 µM | hit rate 0.25% among 210,000 | AID 1794808, 2022
# mHTT-CaM PPI inh = mutant huntingtin-calmodulin interaction inhibitors – biochemical, AlphaScreen, primary screen | AlphaScreen His-mHTT/GST-CaM binding, luminescence | inhibition, % at 15 µM | hit rate 3.6% among 190,000 | P42858;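 note: 0% = both proteins with DMSO and 100% = one protein alone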
# * = called active by the depositor; i = inactive; nt = no result given; ! = a repeat was not active. Cut-off read from the data, not from the text of the source: active = inhibition above about 50%; inactive = the rest.
SMILES,Pf apPOL inh,mHTT-CaM PPI inh
COc1ccc2cc(C(=O)Nc3ccc(F)cc3C)[nH]c2c1,-3.3,5.7
COc1ccc(CNC(=O)c2ccc3[nH]c4c(c3c2)CN(C(C)=O)CC4)c(OC)c1,-3.3,50.7*
O=C(C=Cc1ccccc1)Oc1ccc2c(c1)OC(=Cc1ccco1)C2=O,5.5,79.3*
COc1ccc(-c2cc(O)cc3sc(=O)oc23)cc1,1.8,74.0*
CC(=O)Nc1ccc(NC(=O)CCc2c[nH]c3ccccc23)cc1,-9.4,10.0
O=C(CN1CCc2ccccc2C1C(=O)N1CCCC1)N1CCC(Cc2ccccc2)CC1 (stereo unspecified),-9.0,67.8*
CC(C)CC(=O)N1CCN(c2nc(-c3cccnc3)nc3ccccc23)CC1,-6.2,13.2
O=C(Nc1ccc(F)cc1)c1ccc2nc(N3C(=O)CCC3=O)sc2c1,-4.6,3.9
CNC(=O)c1cccnc1N1CCOCC1,-4.6,-4.8
O=C(Cc1ccc(F)cc1)Nc1nnc(C2CC(=O)N(c3ccc(Cl)cc3)C2)o1 (stereo unspecified),-5.5,67.0*
O=[N+]([O-])c1cccc(CNC(Cc2ccccc2)c2ccccc2)c1 (stereo unspecified),-1.0,-6.4
CN(C)CCNC(=O)c1ccc(S(=O)(=O)N2CCOCC2)cc1,-8.8,-0.7
O=C(c1cc(F)cc(F)c1)N1CCC(n2c(-c3ccoc3)nc3cccnc32)C1 (stereo unspecified),-0.4,8.0
COc1ccc(NC(=O)c2c(NCc3ccccn3)sc3c2CCC3)cc1,-16.6,59.0*
Cc1cccc(S(=O)(=O)NC2CCN(c3ccccc3)C2=O)c1 (stereo unspecified),59.8*,-15.5
NC(=O)c1c(NC(=O)Cc2ccc([N+](=O)[O-])cc2)sc2c1CCCCCC2,13.0,18.2
O=C(Nc1cccc2ccc(-n3ccnc3)nc12)c1ccc2c(c1)OCO2,-0.3,-10.1
Cn1cnc2cc(NCc3nc4ccccc4n3Cc3ccccc3)ccc21,-2.0,87.9*!
Cc1cccc(C2NC(=O)c3c(sc(C)c3C)N2)c1O (stereo unspecified),0.5,33.0
FC(F)(F)c1cccc(Cc2cccc(C(F)(F)F)c2)c1,-0.1,nt
Cc1ccc(NC(=O)C2CC(=O)N(CCc3c[nH]c4ccc(C)cc34)C2)c(C)c1 (stereo unspecified),3.2,25.3
O=C(C1CCCC1)N1CCN(c2nc(CN3CCCCCC3)cs2)CC1,4.0,16.3
O=C(O)CCN1C(=O)C(=O)C(=C(O)c2ccccc2)C1c1ccccc1[N+](=O)[O-] (stereo unspecified),-0.6,-2.9
Cc1cc2c(N3CCCC(C(=O)N4CCN(c5ccccc5)CC4)C3)nccc2s1 (stereo unspecified),-0.4,99.8*
CCn1cc(CN2CCC(C(=O)NCc3cccc(OC)c3)CC2)c2ccccc21,-3.9,12.2
SMILES,Pf apPOL inh,mHTT-CaM PPI inh
COc1ccc(CCN(C(=O)/C=C/C(=O)O)C2CC(=O)N(c3ccccc3)C2=O)cc1OC (stereo unspecified),-0.7,-5.0
O=[N+]([O-])c1cc(Br)c(O)c(/C=C/c2ccc3cccc(O)c3n2)c1,-11.3,82.8*
O=c1[nH]c(-c2ccc3c(c2)OCO3)cn1-c1ccccc1,0.0,7.0
CNC(=O)N1CCCC(c2cccc(C(=O)N3CCN(c4cccc(C)c4C)CC3)c2)C1 (stereo unspecified),-8.9,64.1*
Cc1ccc(OCCn2c(SCC(N)=O)nc3ccccc32)cc1,2.4,17.1
Cc1ccc(S(=O)(=O)N=C2C=CC(=O)c3ccccc32)c(C)c1,4.5,86.0*
CNC(=O)CCS(=O)(=O)Cc1ccccc1Cl,-14.2,1.0
CN1C(=CC=C2C(=O)Oc3ccccc3C2=O)C(C)(C)c2ccccc21,i,-6.8
CCc1oc2cc(O)ccc2c(=O)c1-c1nc2ccccc2n1C,-2.4,0.0
O=C(NCc1ccccc1)c1cc(N2C(=O)C=CC2=O)ccc1Cl,-1.9,31.0
O=C1CSC(=NC(=O)c2cccc([N+](=O)[O-])c2)N1,-2.2,-4.8
CN(C)c1ccc(NC(=O)c2ccc(N(C)C)cc2)cc1,-2.7,72.2*
Cc1cc(O)c(CN2CCN(CCO)CC2)c2c1C(=O)C(=Cc1cccnc1)O2,-6.2,2.9
O=C(c1ccc(C#CC2(O)CCCCC2)cc1)N1CCN(c2ccc(F)cc2)CC1,-14.1,52.4*
CN(C)c1ccc(CN2CCc3nc(Nc4ccc5c(c4)OCCO5)ncc3C2)cc1,-0.8,38.7
Cc1ccc2nc(/C(C#N)=C/c3cc([N+](=O)[O-])ccc3O)[nH]c2c1,-4.4,4.4
O=C(Nc1cccc2cccnc12)c1ccc(-n2ccnc2)nn1,5.4,61.0*
COc1ccc(NC(=O)N2CCC3(CC2)Nc2cc(F)ccc2-n2cccc23)cc1,-3.2,66.5*
Cc1ccc(S(=O)(=O)N2CCN(S(=O)(=O)c3ccc(C)cc3)C2C(C)C)cc1,-1.9,-21.0
CCCC[C@H]1[C@@H]2C[C@H]([C@H]3CCCCN31)[C@H](OC(=O)Nc1cc(C)cc(C)c1)C2,0.7,4.3
COc1cccc(-c2nn(CC(=O)N3CCc4ccccc43)c(=O)c3nc(C)sc23)c1,-5.2,-2.0
O=[N+]([O-])c1ccc(S(=O)(=O)n2cccn2)cc1,12.7,8.0
Fc1ccc(N2COc3ccc(Cl)cc3C2)cc1,-4.7,50.0*
NC(=Nc1nc2ccccc2o1)NC(=O)c1ccccc1N,-1.5,-32.0
COc1ccc(/C=C2/N=C(C3CCCCC3)OC2=O)c(OC)c1,-0.9,2.0
SMILES,Pf apPOL inh,mHTT-CaM PPI inh
CC1=NN(c2ccccc2)C(=O)/C1=C/c1ccc(N(C)C)cc1,-7.2,42.0
CCOc1cc(N2CCOCC2)c(OCC)cc1N,-6.0,52.7*
N#CCCN1c2ccccc2Sc2ccc(Cl)cc21,-8.5,-6.9
O=C(NCCN1CCOCC1)C(=O)Nc1ccccc1,1.8,-0.2
O=C(N/C(=C\c1ccc(Br)cc1)c1nc2ccccc2o1)c1ccco1,-1.1,93.8*
Cc1cccc(C)c1NC(=O)c1cccc(OC(C)C)c1,-3.8,-5.5
Cc1ccc(C(=O)N2CC(C(=O)NCC3CC3)C(c3ccccc3C)C2)cc1 (stereo unspecified),-3.6,8.5
Cc1ccc(S(=O)(=O)N2CCC(CN3CCC(C)CC3)CC2)cc1,-2.1,-11.1
O=C(NC1CC(=O)N(c2ccc3c(c2)OCCO3)C1)c1cccc2ccccc12 (stereo unspecified),-8.1,-3.4
O=C(NCCc1ccc(F)cc1)Nc1ccc(F)cc1F,-2.0,-2.2
CCOC1=NN(c2ccc([N+](=O)[O-])cc2)C(=O)/C1=C/c1ccccc1Cl,-5.5,79.0*
COc1cc(/C=C(\C#N)c2nc(-c3ccc(Br)cc3)cs2)ccc1O,-2.1,2.9
COc1ccccc1NC(=O)N1CCC2(CC1)Nc1cc(F)ccc1-n1cccc12,-8.7,56.5*
CC(C)CNC(=O)C1CC(=O)N(CCc2c[nH]c3ccc(Cl)cc23)C1 (stereo unspecified),-0.8,14.2
CC1(C)OC(=O)C(=Cc2ccc(-c3ccccc3[N+](=O)[O-])o2)C(=O)O1,5.2,1.0
COc1cccc(NC(=O)N2CCN(C)c3ccccc32)c1,0.4,53.1*
CCN(CC)c1ccc(NS(=O)(=O)c2cccc3nsnc23)c(C)c1,-3.9,54.0*
COc1ccc(C=C2CSC(=Cc3ccc(OC)cc3)C2=O)cc1,0.0,22.8
O=C1Nc2ccc(Br)cc2/C1=C/c1ccco1,-5.0,72.0*
CC(C)NCC(O)COc1ccccc1C(C)(C)C (stereo unspecified),-7.4,-2.6
CCOCCCNC(=O)C1(C)CCC(=O)N1c1cc(C)c(Cl)cc1OC (stereo unspecified),-0.9,26.4
Cc1ccc(C)c(NCc2ccncc2)c1,2.6,1.6
OCC(CO)(CO)NCC(O)Cn1c2ccccc2c2ccccc21 (stereo unspecified),3.7,2.4
COc1ccc(OC)c(C2CC(c3ccc(Br)cc3)Nc3nnnn32)c1 (stereo unspecified),-6.9,57.6*
S=c1[nH]nc(-c2ccncc2)n1/N=C/C=C/c1ccco1,nt,i
